Records with an inconclusive call do not appear. Entries that show only a call come without a potency. Activity calls are given as the source filed them. Calls come from the whole dose curve; as a rule, active = well fitted inhibition curve with a large enough effect; inconclusive = small, poorly fitted or top-dose-only effect; inactive = no such curve, though single readings can be large or run the other way.
What follows are molecules tested against Nicotinamide N-methyltransferase (Homo sapiens) (UniProt P40261) (assay: qHTS Assay for Inhibitors of N-terminal methyltransferase 1 (NTMT1): NNMT MTaseGlo counterscreen assay). Conditions: NNMT enzyme, MTase-Glo luminescence counterscreen; series mostly up to 57.1 µM.
How it was run: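 Luminescent MTase-Glo read-out of SAH from nicotinamide methylation: 1 µM nicotinamide, 100 µM SAM, 125 nM NNMT, 30 min RT after ~15 min compound preincubation. Values normalized to no-enzyme/DMSO controls, Hill-fitted.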

Nicotinamide N-methyltransferase (Homo sapiens), sequence (P40261 whole entry, looked up): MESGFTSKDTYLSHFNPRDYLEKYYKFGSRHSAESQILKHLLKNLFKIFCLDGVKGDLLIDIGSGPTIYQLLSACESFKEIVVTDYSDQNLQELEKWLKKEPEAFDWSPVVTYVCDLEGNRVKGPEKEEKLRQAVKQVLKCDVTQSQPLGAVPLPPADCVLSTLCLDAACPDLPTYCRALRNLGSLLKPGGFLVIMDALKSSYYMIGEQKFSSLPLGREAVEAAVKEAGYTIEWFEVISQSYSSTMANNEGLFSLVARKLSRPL

| Structure (SMILES) | Potency |
| --- | --- |
| Nc1nc(=S)c2ncn([C@H]3O[C@@H](CO)[C@@H](O)[C@@H]3O)c2[nH]1 | inactive |
| Nc1nc(F)nc2c1ncn2[C@@H]1O[C@H](CO)[C@@H](O)[C@@H]1O | inactive |
| Oc1cc(O)c2c(c1)O[C@H](c1ccc(O)c(O)c1)[C@@H](O)C2 | inactive |
| Cc1nnc(SCC2=C(C(=O)O)N3C(=O)[C@@H](NC(=O)Cn4cnnn4)[C@H]3SC2)s1 | inactive |
| CN(C)CCCC1(c2ccc(F)cc2)OCc2cc(C#N)ccc21 (stereo not drawn) | inactive |
| OCC1OC(n2cnc3c(=S)nc[nH]c32)C(O)C1O (stereo not drawn) | inactive |
| C#CCN(C)CCCOc1ccc(Cl)cc1Cl | inactive |
| Oc1ccc(Cn2cc[nH]c2=S)cc1 | inactive |
| Clc1nccc2c1ccc1ccccc12 | inactive |
| Cc1cc2c(cc1Cl)N(C(=O)Nc1ccc(Oc3cccnc3C)nc1)CC2 | inactive |
| C=CCN1CCc2cc(O)c(O)cc2[C@H](c2ccccc2)C1 | inactive |
| Oc1ccc2ccccc2c1SSc1c(O)ccc2ccccc12 | inactive |
| NC[C@@H]1O[C@H](c2ccccc2)Cc2c1ccc(O)c2O | inactive |
| Cc1cc(O)c2c(c1)C(=O)c1cc(O)cc(O)c1C2=O | inactive |
| CCCc1cc(C)[nH]c(=O)c1CNC(=O)c1cc(-c2ccc(N3CCN(C(C)C)CC3)nc2)cc2c1cnn2C(C)C | inactive |
| N#C/C(=C\c1ccc(O)c(O)c1)C(=O)c1ccc(O)c(O)c1 | inactive |
| N=c1c[n+](N2CCOCC2)[n-]o1 | inactive |
| COC(=O)[C@H]1[C@H]2C[C@H]3c4[nH]c5ccccc5c4CCN3C[C@H]2CC[C@@H]1O | inactive |

Source: PubChem BioAssay AID1347146 (National Center for Advancing Translational Sciences (NCATS), 2019)
